Laboratory results from ChEMBL document CHEMBL3988442, “University of Dundee, Small-Polar-MMV Screening Library” (2021).

Legend:
[1] = target: T1, Aspartate--tRNA(Asp/Asn) ligase (Mycobacterium tuberculosis (strain ATCC 25618 / H37Rv)) (UniProt P9WFW3); experiment: Assay for Asp RNA synthetase-1 from Mycobacterium tuberculosis; format: functional; parameters: scale not given: direction of the effect not stated beside the values; conditions: 30 µM; note: in the data most compounds retested in dose-response had high values
T1 sequence (whole entry): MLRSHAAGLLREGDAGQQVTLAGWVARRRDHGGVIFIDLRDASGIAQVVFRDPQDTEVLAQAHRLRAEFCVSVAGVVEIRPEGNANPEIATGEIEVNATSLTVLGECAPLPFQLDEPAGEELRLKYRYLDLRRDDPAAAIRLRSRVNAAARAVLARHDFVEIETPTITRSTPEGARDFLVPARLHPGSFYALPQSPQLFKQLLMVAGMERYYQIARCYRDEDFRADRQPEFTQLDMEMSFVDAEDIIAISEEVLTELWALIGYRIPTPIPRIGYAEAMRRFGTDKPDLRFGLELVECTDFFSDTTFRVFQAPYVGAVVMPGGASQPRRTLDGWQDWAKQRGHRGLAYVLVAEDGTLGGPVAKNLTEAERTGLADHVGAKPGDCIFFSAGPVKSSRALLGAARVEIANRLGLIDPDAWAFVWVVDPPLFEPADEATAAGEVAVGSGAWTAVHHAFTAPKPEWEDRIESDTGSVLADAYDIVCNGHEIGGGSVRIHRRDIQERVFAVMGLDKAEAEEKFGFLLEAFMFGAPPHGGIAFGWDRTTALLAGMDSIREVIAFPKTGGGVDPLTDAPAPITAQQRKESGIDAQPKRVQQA

[2] = target: Shiga toxin 2 (Escherichia coli O157:H7) (UniProt P09385+P09386); experiment: E. coli 0.157:H7 Shiga Toxin SOP - stx2 screening assay; format: functional; parameters: scale not given: direction of the effect not stated beside the values; conditions: 30 µM

COC[C@@]12CCO[C@@H]1CCN(C(=O)COc1ccccc1OC)C2
Percent Effect [1]: 4.72%
Percent Effect [2]: 19.5%

COCC(=O)N1CCCC2(CCN(c3ccsc3)C2=O)C1 (configuration not stated)
Percent Effect [1]: -1.49%
Percent Effect [2]: 0.668%

CCCNC(=O)N1CCN(Cc2cc(C)no2)CC1
Percent Effect [1]: -0.393%
Percent Effect [2]: 17.7%

Cc1noc(C)c1CNCC1CCCN1c1cccnn1 (configuration not stated)
Percent Effect [1]: 1.53%
Percent Effect [2]: 5.13%

O=C(C1CCCCC1)N1CCC2(CCCN2CC2CC2)CC1
Percent Effect [1]: 2.39%
Percent Effect [2]: -6.44%

COc1ccc(Cl)cc1C(=O)N1CCOC2(CNCCOC2)C1 (configuration not stated)
Percent Effect [1]: -0.926%
Percent Effect [2]: 11.2%

CCOc1ccc(C#N)cc1NCC(=O)Nc1cc(C)no1
Percent Effect [1]: -5.54%
Percent Effect [2]: -11.5%

CCn1ccnc1CN1CCN(CC(=O)NC(C)(C#N)C2CC2)CC1 (configuration not stated)
Percent Effect [1]: -4.1%
Percent Effect [2]: 27.2%

COCCN1CCOCC2(CCCN(Cc3ccc(C)o3)C2)C1 (configuration not stated)
Percent Effect [1]: -0.582%
Percent Effect [2]: -6.63%

CN(C)C(=O)CN1CCCCC1c1nc(N)ncc1-c1ccccc1 (configuration not stated)
Percent Effect [1]: -1.04%
Percent Effect [2]: 1.46%

COc1ccc2c(c1)CN(Cc1nc3ccsc3c(=O)[nH]1)CC2
Percent Effect [1]: -2.11%
Percent Effect [2]: 10.8%

Cc1ncsc1C(=O)NC1CCN(Cc2cccnc2)CC1
Percent Effect [1]: -7.07%
Percent Effect [2]: -58.8%

O=C(CCC1CCCC1)N1CCC(c2ncc3c(n2)CCNC3)CC1
Percent Effect [1]: -3.47%
Percent Effect [2]: -54.5%

CCN1CCC(CNC(=O)NCc2cc(-c3ccc(C)cc3)no2)C1 (configuration not stated)
Percent Effect [1]: 2.27%
Percent Effect [2]: -44.9%

CC(C)(C)c1cc(CN2CC[C@@H](NC(=O)c3cccnc3)[C@H](O)C2)n[nH]1
Percent Effect [1]: -4.62%
Percent Effect [2]: 14.9%

Cc1cc(C)c(CNC(=O)N2CCCC2C(N)=O)c(=O)[nH]1 (configuration not stated)
Percent Effect [1]: -6.91%
Percent Effect [2]: -4.4%

COc1cc(C)nc(N2CCN(Cc3nccn3C)CC2)n1
Percent Effect [1]: -1.39%
Percent Effect [2]: -9.36%

Cn1cc(CN2CCCC3(CCN(c4nncs4)C3)C2)cn1 (configuration not stated)
Percent Effect [1]: 6.31%
Percent Effect [2]: -11.3%

CCn1cc(NC(=O)NCC(O)CN2CCCCC2)cn1 (configuration not stated)
Percent Effect [1]: -0.173%
Percent Effect [2]: 21.2%

O=C(c1cccc(S(=O)(=O)NCCCc2ncc[nH]2)c1)N1CCOCC1
Percent Effect [1]: 8.25%
Percent Effect [2]: -13.2%

Cc1cc(N2CCN(CCO)CC2)nc(-c2ccncc2)n1
Percent Effect [1]: 1.26%
Percent Effect [2]: -27.4%

O=C(c1cccnc1-n1cccn1)N1CCN(CC2CC2)CC1
Percent Effect [1]: -1.91%
Percent Effect [2]: 7.9%

Cn1cc(C(=O)NCc2cn3c(n2)CN(CC2CCOCC2)CC3)cn1
Percent Effect [1]: -2.89%
Percent Effect [2]: -14.5%

O=C(CC1CC1)N1CCC2(CC1)CN(c1ncccn1)CCO2
Percent Effect [1]: -1.87%
Percent Effect [2]: 5.46%

Cc1cc(OCC(=O)NS(=O)(=O)c2c(C)noc2C)ccc1Cl
Percent Effect [1]: -2.01%
Percent Effect [2]: 13.3%

Cc1cnn(CC2CCCCN2C(=O)c2cc(Cl)c[nH]2)c1 (configuration not stated)
Percent Effect [1]: 1.83%
Percent Effect [2]: -31.9%

Cc1cnn(CCNCC(=O)NCC2(c3ccccc3)CCC2)c1
Percent Effect [1]: 4.12%
Percent Effect [2]: 22.9%

Cc1cc(C)n(CC2CN(Cc3cccc(C(N)=O)c3)CCO2)n1 (configuration not stated)
Percent Effect [1]: -8.8%
Percent Effect [2]: -5.62%

CC(C)(C)c1ccc(C2(C(=O)NCCCS(C)(=O)=O)CC2)cc1
Percent Effect [1]: 8.98%
Percent Effect [2]: -49.3%

CC(Cn1cccn1)NC(=O)Cc1cccs1 (configuration not stated)
Percent Effect [1]: -2.6%
Percent Effect [2]: -16.8%

COc1ccc2c(O)c(NC(=O)NCC3CC3)cnc2c1
Percent Effect [1]: 1.09%
Percent Effect [2]: -13.7%

COCC1c2c(cnn2CC2CC2)CCN1Cc1cccs1 (configuration not stated)
Percent Effect [1]: -0.524%
Percent Effect [2]: 0.46%

CCCOCC(=O)NS(=O)(=O)c1ccc2c(c1)OCCCO2
Percent Effect [1]: 1.8%
Percent Effect [2]: 17.6%

CC[C@@H]1N(CC2CC2)CCC[C@]12CCC(=O)N2CCOC
Percent Effect [1]: -4.31%
Percent Effect [2]: -1.83%

CC(C)N(C)Cc1cn2c(n1)CN(C(=O)Cc1ccsc1)CC2
Percent Effect [1]: 2.92%
Percent Effect [2]: -5.19%

Cc1nn(C)c(C)c1C1COCCN1C(=O)c1cnc(N)c(Cl)c1 (configuration not stated)
Percent Effect [1]: 0.88%
Percent Effect [2]: -23.7%

COc1cccc(CNC(=O)C(c2cccc(F)c2)N2CCOCC2)c1 (configuration not stated)
Percent Effect [1]: 1.86%
Percent Effect [2]: -6.55%

CC(C)C(=O)NC1CCN(Cc2cccc3c2OCCO3)CC1
Percent Effect [1]: -1.32%
Percent Effect [2]: 5.01%

CC[C@H](C)[C@H](NC(=O)c1ccccc1-n1cnnn1)C(=O)OC
Percent Effect [1]: 3.95%
Percent Effect [2]: -29.9%

Nc1nccc(N2CCC(Cc3ccccc3Cl)(C(=O)O)CC2)n1
Percent Effect [1]: -0.368%
Percent Effect [2]: -4.46%

CC(NC1(CNC(=O)Cn2cccn2)CCOCC1)c1ccccc1 (configuration not stated)
Percent Effect [1]: -0.24%
Percent Effect [2]: 10.6%

CCNc1cc2c(nn1)CCN(C(=O)c1ccc(CNC(C)=O)o1)C2
Percent Effect [1]: 5.42%
Percent Effect [2]: -44.4%

Cc1cc(C(=O)NCc2ccc(N3CCCC(C(N)=O)C3)cc2)[nH]n1 (configuration not stated)
Percent Effect [1]: -3.98%
Percent Effect [2]: -16.8%

COc1ccc(CCC(=O)N2CCCC2Cn2cc(C)cn2)cc1F (configuration not stated)
Percent Effect [1]: -1.15%
Percent Effect [2]: 18.7%

CNC(=O)CS(=O)(=O)Cc1coc(-c2ccc(F)cc2)n1
Percent Effect [1]: -1.26%
Percent Effect [2]: -3.77%

CCN1CCN(c2ccc(F)cc2C(C)NCc2noc(C)n2)CC1 (configuration not stated)
Percent Effect [1]: -3.26%
Percent Effect [2]: -6.75%
